Sampled rows, rich in hits. Any-hit rate of the full collection: about 21%.
Pf growth 48h = P. falciparum growth inhibition at 48 hours (one generation); P. falciparum luciferase growth in erythrocytes, 48 h; Potency, µM (top dose mostly 28.7 µM), most hits filed as inhibitors; 310,000 compounds, 5.9% hits; AID 504832; active = well fitted inhibition curve with a large enough effect; inconclusive = small, poorly fitted or top-dose-only effect, or another doubt; inactive = no such curve, though single readings can be large or run the other way
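Luciferase-expressing parasites in RBCs, 2% Hct / 0.1% parasitemia final; RPMI 1640 + 0.5% Albumax; 37 C, 5% CO2, one generation; luminescence read-out, lower signal = inhibition.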
NS1 inh = influenza NS1 inhibition; AID 2326; Potency, µM (titrated, usually from 46.1 µM); 270,000 compounds, 0.4% hits; note: actives are rising curves; nearly all actives have a fitted effect of over 50% in size
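OD600 was taken as the measure of yeast growth restored by compound in an NS1-expressing S. cerevisiae strain. Cells had been washed out of glucose medium and diluted 1:100 into galactose -URA medium, pH 6.0.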
CHX counter = counter-screen hit for Shiga toxin inhibitors, cycloheximide. max response, %. AID 2314. 300,000 compounds, 12% hits. cell reporter, cycloheximide protein synthesis inhibition counterscreen; in the data active = max response mostly above about 13%, no sharp cut-off; inactive = mostly below about 14%; note: read at 38.3 µM for the half of the compounds with a filed dose
Shiga toxin inh = Shiga toxin inhibition | Vero cells, Shiga toxin protein synthesis inhibition reporter | inhibition, % at 38.7 µM | 290,000 compounds, 9.2% hits; in the data active = inhibition mostly above about 28%, no sharp cut-off; inactive = mostly below about 43%
SARS PLpro yeast = blocks SARS-CoV papain-like protease in a yeast assay; 330,000 compounds, 0.19% hits; S. cerevisiae expressing SARS-CoV PLpro, growth rescue; Potency, µM (doses to about 32.9 µM), actives largely listed as activators; note: nearly all actives have a fitted effect of over 55% in size
Pf growth 96h = P. falciparum growth inhibition at 96 hours. Potency, µM (titrated, usually from 28.7 µM), hits mostly inhibitors. AID 504834. 320,000 compounds, 6.9% hits. P. falciparum luciferase reporter growth, 96 h; active = well fitted inhibition curve with a large enough effect; inconclusive = small, poorly fitted or top-dose-only effect, or another doubt; inactive = no such curve, though single readings can be large or run the other way
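Plates of compound plus infected erythrocytes (2% hematocrit, 0.05% parasitemia final) incubate 96 hours, 37 C, 5% CO2. Detection reagent added; reduced luminescence from the parasites' luciferase reporter flags inhibition.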
Large screens that a line does not name were inactive. Unless noted, calls come from the whole dose curve.

Cc1cc(C(=O)CCC(=O)N(C)CC(=O)Nc2ccc(OC(F)(F)F)cc2)c(C)s1	Pf growth 48h inconclusive (no result: NS1 inh, CHX counter, Shiga toxin inh)
O=C(Cc1c[nH]c2ccccc12)NCc1ccc2c(c1)OCO2	CHX counter 19
CCOc1ccc(-n2nnnc2SCC(=O)N2CCOCC2)cc1	none
Cn1ncc2c(Nc3ccc(-c4ccccc4)cc3)ncnc21	CHX counter 41.4, Shiga toxin inh 75.6, Pf growth 96h inconclusive
Cc1ccc(SCCC(=O)OC(C(=O)NC(N)=O)C(C)C)cc1 (stereo not drawn)	none (no result: NS1 inh)
COc1ccccc1-c1nnc(SCC(=O)NCc2c(C)c(Cl)cc(C(C)C)c2O)o1	none (no result: Pf growth 96h)
O=C(O)/C=C/c1cccc(NC(=O)c2ccc(Cl)cc2)c1	Pf growth 48h 0.33µM
N#C/C(=C\c1ccc(N2CCCCC2)c([N+](=O)[O-])c1)c1nn(-c2ccccc2)c(N)c1C#N	none
C/C(=N\Nc1nccnc1Cl)c1ccc(O)cc1	CHX counter 26, Shiga toxin inh 29, Pf growth 96h 7.4µM
CC(=O)OC1(C(F)(F)F)Oc2ccccc2NC1=O (stereo not drawn)	none
CCC(=O)Oc1ccc(NC(=O)c2ccco2)cc1	none
O=C(CCCN1C(=O)/C(=C/c2ccccc2OC(F)F)SC1=S)Nc1cccnc1	none (no result: Pf growth 48h, NS1 inh, CHX counter, Shiga toxin inh, Pf growth 96h)
C=CCNC(=S)N/N=C/c1ccc(C)cc1C	Pf growth 48h 10µM, Pf growth 96h inconclusive (no result: NS1 inh)
COc1ccc(-c2nc(NC3=NCCCCC3)sc2C)cc1	none (no result: NS1 inh)
CCCNC(=O)c1cccc(S(=O)(=O)N2CC3(C)CC2CC(C)(C)C3)c1 (stereo not drawn)	Pf growth 48h inconclusive, Pf growth 96h 13.1µM (no result: NS1 inh, CHX counter, Shiga toxin inh)
O=c1cc(Cn2ccnc2)c2cc(O)ccc2o1	none
CCCCn1c(N)c(N(CC(C)C)C(=O)c2c(-c3ccccc3)noc2C)c(=O)[nH]c1=O	Pf growth 48h inconclusive, Pf growth 96h inconclusive (no result: NS1 inh, CHX counter, Shiga toxin inh)
O=C(COc1ccc(Cl)cc1)Nc1ccc(Cl)cn1	CHX counter 26 (no result: Pf growth 96h)
CC(=O)Nc1ccc(C2=NNC(=Nc3cccc(S(=O)(=O)N(C)C)c3)SC2)cc1	Pf growth 48h inconclusive, Pf growth 96h inconclusive
COc1ccccc1NC(=O)C1Cc2ccccc2CN1C(=O)c1ccco1 (stereo not drawn)	Pf growth 48h inconclusive
CC(C)[C@H](NC(=O)c1ccccc1Cl)C(=O)OCC(=O)NCc1ccc2c(c1)OCO2	none (no result: Pf growth 48h, NS1 inh, CHX counter, Shiga toxin inh, Pf growth 96h)
COc1ccc(C2=NN(C(=O)CCCC(=O)O)C(c3cn(-c4ccccc4)nc3-c3ccccc3)C2)cc1 (stereo not drawn)	none
CC(C)Sc1nc2c(c(=O)n1C)SC(C)C2 (stereo not drawn)	none
N#Cc1cc(-c2ccccc2)oc1/N=C/c1ccccc1O	Pf growth 48h inconclusive, CHX counter 28.9
COc1ccc(C2CC(c3cccs3)=NN2C(=O)c2ccco2)cc1OC (stereo not drawn)	Pf growth 48h 0.262µM, Pf growth 96h 0.131µM
COc1ccc2cc(C(=O)Nc3ccc(S(N)(=O)=O)cc3)sc(=O)c2c1OC	none
CCC1CCCCN1CCCNC(=O)C1CCN(S(=O)(=O)N2CCC3(CC2)OCCO3)CC1 (stereo not drawn)	Pf growth 96h inconclusive
COc1ccc(CNC(=O)c2ccc(C)cc2)cc1	Shiga toxin inh 39.2 (no result: Pf growth 48h, NS1 inh, SARS PLpro yeast, Pf growth 96h)
O=C(c1ccc2nc(N3CCOCC3)sc2c1)N1CCC(Cc2ccccc2)CC1	Pf growth 96h inconclusive (no result: Pf growth 48h)
COc1ccc(C(=O)NC(=S)NCc2ccco2)cc1Br	Pf growth 48h inconclusive, Pf growth 96h inconclusive
Cc1ccccc1SCC(=O)Nc1cc(S(=O)(=O)N2CCOCC2)ccc1N1CCOCC1	Pf growth 48h 8.3µM, Pf growth 96h inconclusive
O=C(Cn1nc(C(=O)O)c2ccccc2c1=O)c1cc(F)ccc1F	none
C(=N\NC1=Nc2cccc3cccc1c23)/c1ccccc1	CHX counter 87, Shiga toxin inh 43
CCN(CC)S(=O)(=O)c1cccc(-c2cn3cc(C)ccc3n2)c1	CHX counter 66, Shiga toxin inh 98 (no result: Pf growth 96h)
CNCc1c(OCc2ccc(F)cc2)ccc2ccccc12	Pf growth 48h 15µM, Pf growth 96h inconclusive
COc1ccc(C/C(N)=N/OC(=O)c2cccs2)cc1	none (no result: NS1 inh)
O=C1[C@@H]2Cc3c([nH]c4ccccc34)C(c3cccc([N+](=O)[O-])c3)N2C(=O)CN1C1CCN(Cc2ccccc2)CC1 (stereo partly drawn)	Pf growth 48h 9.3µM, Pf growth 96h 15µM
CCCCc1ccc(-c2ccc(Br)cc2O)nc1	CHX counter 49, Shiga toxin inh 86 (no result: Pf growth 48h)
O=C(COc1ccc2ccc(=O)oc2c1)Nc1ccc(CCO)cc1	none
O=C(NCCc1ccc(Cl)cc1)c1cccs1	CHX counter 42, Shiga toxin inh 134, Pf growth 96h inconclusive (no result: NS1 inh)
COc1ccc(C2CC(c3c(-c4ccccc4)c4cc(Cl)ccc4[nH]c3=O)=NN2S(C)(=O)=O)cc1OC (stereo not drawn)	Pf growth 48h 10.4µM, Pf growth 96h inconclusive
O=C(Nc1ccccc1)c1cc(-n2cnnc2)ccc1Cl	SARS PLpro yeast 10µM
OCCc1ccc(-c2ccc(Cl)cc2)o1	CHX counter 31, Shiga toxin inh 108 (no result: Pf growth 96h)
CCOC(=O)C1CCN(C(C(=O)NC2CCCC2)c2ccc(C)cc2)CC1 (stereo not drawn)	Pf growth 96h 10µM (no result: Pf growth 48h)
Fc1ccccc1N=C1NN=C(c2ccccc2)CS1	Pf growth 48h inconclusive, CHX counter 53, Shiga toxin inh 138 (no result: NS1 inh)
CC1OC(OCC2OC(Oc3cc(O)c4c(c3)OC(c3ccc(O)cc3)CC4=O)C(O)C(O)C2O)C(O)C(O)C1O (stereo not drawn)	none (no result: Pf growth 48h, NS1 inh, SARS PLpro yeast, Pf growth 96h)
CC(C)CC(=O)N=C1SC2CS(=O)(=O)CC2N1Cc1ccccc1Cl (stereo not drawn)	none
Cn1nc(C(F)(F)F)c(C(=O)Nc2ccc(F)cc2F)c1Sc1cccc(C(F)(F)F)c1	Pf growth 48h 9.3µM, Pf growth 96h 8.3µM
Cc1ccc(NC(=O)CNC(=O)c2ccco2)c(Cl)c1	CHX counter 25, Shiga toxin inh 47
CCNC(=O)/C(C#N)=C/c1c(N(Cc2ccccc2)Cc2ccccc2)nc2ccccn2c1=O	Pf growth 48h 3.7µM, SARS PLpro yeast inconclusive, Pf growth 96h 13µM
O=C(Nc1nccs1)c1ccc2c(=O)n3c(nc2c1)CCCCC3	CHX counter 19.2, Shiga toxin inh 97.7
Cc1cc(OCC(=O)N2CCC(C(=O)O)(c3ccccc3)CC2)c2c(C)cc(=O)oc2c1	none
COc1ccccc1CNC(=O)C1=CCN(S(=O)(=O)c2ccc(C)cc2)CC1	none
N/C(=N\OC(=O)Cc1cccc2ccccc12)c1ccccn1	CHX counter 49, Shiga toxin inh 161 (no result: Pf growth 48h)
CC(C)(C)c1ccc(C(CC(=O)O)NC(=O)CCCc2ccccc2)cc1 (stereo not drawn)	none (no result: NS1 inh)

Compound activity deposited in PubChem BioAssay by National Center for Advancing Translational Sciences (NCATS).
